Source: PubChem
JMJD2A Tudor = blocks the human JMJD2A Tudor domain; AlphaScreen JMJD2A-Tudor / H3K4me3 peptide binding; actives 4.4% (n = 390,000); AID 504339; Potency, µM (series often up to 114 µM), without a hit: at the highest dose activity change, negative = inhibition, hits mostly inhibitors; O75164; note: potency is the fitted concentration of half-maximal effect; % is set by controls: 0 for no effect and ±100 for the full control effect; nearly all actives have a fitted effect of over 50% in size
PI5P4K alpha inh = inhibitors of human PI5P4K alpha; PI5P4Kalpha enzyme, ADP-Glo luminescence, 60 min; hits give low values; actives 1.2% (n = 330,000); AID 652105; max response, %; P48426; active = max response of -50% or lower; inconclusive = between -30% and -50%; inactive = -30% or higher; note: value at the top dose of about 77 µM; % is set by controls: 0 for no effect and ±100 for the full control effect
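Enzyme plus substrate dispensed, test compounds pinned in, then ATP (5 microM final) added. After 60 min at RT, ADP-Glo reagent 1 for 45 min and reagent 2 for 30 min preceded luminescence imaging.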
G9a block = blocks human histone lysine methyltransferase G9a | Q96KQ7 | G9a H3K9 monomethylation, AlphaScreen, 2 h | Potency, µM (doses to about 102 µM), inactives show top-dose activity, negative = inhibition, most hits filed as inhibitors | actives 8.8% (n = 350,000) | AID 504332; note: potency is the fitted concentration of half-maximal effect; % is set by controls: 0 for no effect and ±100 for the full control effect; nearly all actives have a fitted effect of over 75% in size
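Chemiluminescent proximity detection of H3K9 monomethylation, read after 10 min bead incubation in the dark. Reaction: 20 nM G9a, 500 nM biotin-H3K9 peptide, 20 uM SAM cofactor, 2 h, room temperature, following 15 min enzyme-compound preincubation.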
PLK1 PBD inh = PLK1 (human) polo-box domain binding inhibition; P53350; Plk1 PBD binding of FITC phosphopeptide, fluorescence polarization; Potency, µM, inactives show max response, negative = inhibition, most hits filed as inhibitors; actives 2.8% (n = 360,000); AID 720504; note: potency is the fitted concentration of half-maximal effect; series mostly up to about 57 µM; % is set by controls: 0 for no effect and ±100 for the full control effect; nearly all actives have a fitted effect of over 65% in size
BAZ2B block = blocks human BAZ2B | Q9UIF8 | AID 504333 | AlphaScreen BAZ2B-H3K14Ac peptide displacement | Potency, µM (top dose mostly 114 µM), inactives show at the highest dose activity change, negative = inhibition, usual class: inhibitors | actives 4.4% (n = 360,000); note: potency is the fitted concentration of half-maximal effect; % is set by controls: 0 for no effect and ±100 for the full control effect; nearly all actives have a fitted effect of over 60% in size
Target sequence (Q9UIF8 whole entry, looked up): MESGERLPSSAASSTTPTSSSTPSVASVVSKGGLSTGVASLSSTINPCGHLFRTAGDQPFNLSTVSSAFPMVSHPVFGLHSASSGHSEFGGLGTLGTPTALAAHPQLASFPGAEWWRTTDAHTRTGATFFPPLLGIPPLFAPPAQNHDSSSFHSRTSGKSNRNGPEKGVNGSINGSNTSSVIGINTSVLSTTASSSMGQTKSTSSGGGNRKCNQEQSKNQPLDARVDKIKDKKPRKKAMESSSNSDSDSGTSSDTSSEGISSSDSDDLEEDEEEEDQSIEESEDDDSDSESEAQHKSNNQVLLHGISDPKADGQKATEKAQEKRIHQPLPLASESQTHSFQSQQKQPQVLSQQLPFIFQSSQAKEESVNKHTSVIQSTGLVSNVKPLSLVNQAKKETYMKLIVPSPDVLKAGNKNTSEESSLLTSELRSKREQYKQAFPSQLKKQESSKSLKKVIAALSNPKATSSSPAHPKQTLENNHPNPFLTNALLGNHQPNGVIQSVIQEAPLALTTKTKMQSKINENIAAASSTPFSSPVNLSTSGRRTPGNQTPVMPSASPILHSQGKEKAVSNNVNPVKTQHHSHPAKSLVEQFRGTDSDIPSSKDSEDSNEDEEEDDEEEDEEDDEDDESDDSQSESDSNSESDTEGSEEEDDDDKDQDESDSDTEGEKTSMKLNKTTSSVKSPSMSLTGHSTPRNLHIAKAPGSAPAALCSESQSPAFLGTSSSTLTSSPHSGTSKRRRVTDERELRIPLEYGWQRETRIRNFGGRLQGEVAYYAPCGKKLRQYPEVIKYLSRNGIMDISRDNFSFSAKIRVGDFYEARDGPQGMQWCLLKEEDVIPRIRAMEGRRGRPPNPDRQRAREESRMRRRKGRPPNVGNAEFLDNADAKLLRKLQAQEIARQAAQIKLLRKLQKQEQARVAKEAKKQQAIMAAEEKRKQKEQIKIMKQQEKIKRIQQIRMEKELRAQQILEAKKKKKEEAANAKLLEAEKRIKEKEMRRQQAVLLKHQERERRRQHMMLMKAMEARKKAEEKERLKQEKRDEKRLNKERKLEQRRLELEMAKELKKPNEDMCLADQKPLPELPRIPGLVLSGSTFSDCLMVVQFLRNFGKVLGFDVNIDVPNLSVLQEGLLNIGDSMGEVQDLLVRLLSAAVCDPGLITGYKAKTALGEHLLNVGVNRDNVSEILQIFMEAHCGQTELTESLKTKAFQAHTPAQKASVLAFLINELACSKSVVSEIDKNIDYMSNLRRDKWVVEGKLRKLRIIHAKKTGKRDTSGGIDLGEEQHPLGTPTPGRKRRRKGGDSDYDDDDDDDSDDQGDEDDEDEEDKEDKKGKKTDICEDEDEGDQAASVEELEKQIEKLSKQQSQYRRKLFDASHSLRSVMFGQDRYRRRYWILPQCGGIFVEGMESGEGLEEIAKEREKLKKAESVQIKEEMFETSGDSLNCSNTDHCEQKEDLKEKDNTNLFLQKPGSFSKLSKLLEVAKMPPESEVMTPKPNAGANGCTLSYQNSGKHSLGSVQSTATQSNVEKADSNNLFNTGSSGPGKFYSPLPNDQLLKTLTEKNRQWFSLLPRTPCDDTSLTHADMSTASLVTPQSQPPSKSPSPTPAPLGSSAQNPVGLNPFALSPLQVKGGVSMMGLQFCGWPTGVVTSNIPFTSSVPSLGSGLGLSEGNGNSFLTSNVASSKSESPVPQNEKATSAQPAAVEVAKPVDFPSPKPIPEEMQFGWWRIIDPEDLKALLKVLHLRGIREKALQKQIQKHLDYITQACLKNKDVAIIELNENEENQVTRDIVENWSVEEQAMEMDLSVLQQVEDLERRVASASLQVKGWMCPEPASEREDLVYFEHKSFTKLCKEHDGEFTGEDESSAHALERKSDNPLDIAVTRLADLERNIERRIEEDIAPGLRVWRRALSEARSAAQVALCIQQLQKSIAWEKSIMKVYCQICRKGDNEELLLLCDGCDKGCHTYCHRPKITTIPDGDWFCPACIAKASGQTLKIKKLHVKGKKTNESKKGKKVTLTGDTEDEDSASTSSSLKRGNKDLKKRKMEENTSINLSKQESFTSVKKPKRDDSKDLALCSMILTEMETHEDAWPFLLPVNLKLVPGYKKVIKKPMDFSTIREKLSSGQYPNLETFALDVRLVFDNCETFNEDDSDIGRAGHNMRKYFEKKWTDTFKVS
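Complex of BAZ2B and biotin-H3K14Ac (50 nM apiece) forms over 30 min at RT, then faces library compounds up to 110 uM for another 30 min; AlphaScreen beads added, 20 min dark incubation, luminescence read.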
HP1b binding inh = HP1-beta chromodomain-methylated histone interaction inhibition; AlphaScreen HP1-beta / biotin-H3K9me3 peptide binding; actives 0.56% (n = 390,000); P83916; Potency, µM (series often up to 114 µM), for the others: top-dose activity change, negative = inhibition, most hits filed as inhibitors; note: potency is the fitted concentration of half-maximal effect; nearly all actives have a fitted effect of over 70% in size
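AlphaScreen: HP1-beta (50 nM) preformed 30 min with biotin-H3(1-18)K9me3 peptide (50 nM) in PBS pH 7.4, 0.01% Tween-20. Compound added for 30 min at RT, then streptavidin donor/nickel chelate acceptor beads (10 ug/mL) for 30 min.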
The depositor's hits bear a star; [ ] = remark or other dose. Rows were chosen to be rich in hits. Some 12% of all compounds tested hit in one or more screens of this group. Unless noted, calls come from the whole dose curve; as a rule, active = well fitted curve in the direction sought with a large enough effect; inconclusive = small, poorly fitted or top-dose-only effect, or another doubt; inactive = no such curve, though single readings can be large; an effect the other way counts as inactive or inconclusive.

Results for Cc1ccc(S(=O)(=O)NCCOc2nc(N(C)C)nc(N3CCOCC3)n2)cc1 ?
JMJD2A Tudor: 2.9%; PI5P4K alpha inh: -5.6; G9a block: -10.1%[12.7 µM]; PLK1 PBD inh: -4.1%; BAZ2B block: -2.6%; HP1b binding inh: 13.9%

How did Cc1ccc(CNC(=O)CN2C(=O)COc3ccccc32)cc1 do in these assays?
JMJD2A Tudor: -3.7%; G9a block: 2.3%[59 µM]; BAZ2B block: 3.3%; HP1b binding inh: 29.9%

How did Clc1ccc2[nH]c3c(c2c1)CCc1cn[nH]c1-3 do in these assays?
JMJD2A Tudor: 79.4µM*; PI5P4K alpha inh: 2.0; G9a block: 35.5µM*; PLK1 PBD inh: -14.1%; BAZ2B block: inconclusive; HP1b binding inh: inconclusive

Results for COc1ccc(CCC(=O)N/N=C(\C)c2ccc3c(c2)OCO3)cc1 ?
JMJD2A Tudor: -22.8%; PI5P4K alpha inh: -3.5; PLK1 PBD inh: -4.8%; BAZ2B block: -10.3%; HP1b binding inh: 8.6%

What do the screens show for `CCc1ccc2[nH]c(=O)c(C3C(C#N)=C(N)Oc4c3ccc3cccnc43)cc2c1` (centres undefined)?
JMJD2A Tudor: inconclusive; PI5P4K alpha inh: -50.8*; G9a block: -4.0%[59 µM]; PLK1 PBD inh: -27.8%; BAZ2B block: inconclusive; HP1b binding inh: 12.5%

How did CCOc1ccccc1CNC(=O)CCc1cn(C)c2ccccc12 do in these assays?
JMJD2A Tudor: inconclusive; PI5P4K alpha inh: 1.5; G9a block: -18.9%; PLK1 PBD inh: 2.8%; BAZ2B block: inconclusive; HP1b binding inh: 18.1%

How did O=C(COc1ccccc1)Nc1ccc(S(=O)(=O)N2CCCC2)cc1 do in these assays?
JMJD2A Tudor: -1.4%; PI5P4K alpha inh: -9.7; G9a block: 50.1µM*; PLK1 PBD inh: -5.2%; BAZ2B block: 0.3%; HP1b binding inh: 31.8%

Results for O=C(CCNC(=O)C1CCN(S(=O)(=O)c2ccc(F)cc2)CC1)NCc1ccccn1 ?
PI5P4K alpha inh: 1.3; PLK1 PBD inh: 5.4%

What do the screens show for `O=C(CCNC(=O)c1ccccc1Cl)Nc1ccc(S(=O)(=O)N2CCOCC2)cc1`?
PI5P4K alpha inh: 16.5; PLK1 PBD inh: 2.9%

How did CC(C)CCNC(=O)CSc1nc2ccccc2nc1Cc1ccccc1 do in these assays?
JMJD2A Tudor: -4.9%; G9a block: 21.1%[59 µM]; BAZ2B block: 1.5%; HP1b binding inh: 19.8%[57 µM]

How did O=C(c1cccc(F)c1)N1CCN(Cc2ccco2)CC1 do in these assays?
JMJD2A Tudor: 7.94µM*; PI5P4K alpha inh: 3.5; G9a block: 31.6µM*; PLK1 PBD inh: -4.1%; BAZ2B block: 50.1µM*; HP1b binding inh: -13.9%

What do the screens show for `CNC(=O)c1ccccc1Nc1ccc(SC(F)F)cc1`?
JMJD2A Tudor: -7.5%; PI5P4K alpha inh: 11.5; PLK1 PBD inh: -18.1%; BAZ2B block: 13.8%; HP1b binding inh: 17.8%

What do the screens show for `COc1ccc(S(=O)(=O)NC2CC2)cc1C(=O)N1CCOCC1`?
JMJD2A Tudor: -27.8%[11.4 µM]; PI5P4K alpha inh: -26.5; G9a block: -6.6%; PLK1 PBD inh: 7.52µM*; BAZ2B block: -3.4%; HP1b binding inh: inconclusive

How did N#Cc1cc(-c2ccccc2)oc1/N=C/c1ccccc1O do in these assays?
JMJD2A Tudor: 79.4µM*; PI5P4K alpha inh: 3.1; G9a block: inconclusive; PLK1 PBD inh: -16.6%; BAZ2B block: 7.4%; HP1b binding inh: -32.1%

How did COc1ccc(/C(C)=N/NC(=O)c2nnn(-c3nonc3N)c2-c2ccccc2)cc1 do in these assays?
JMJD2A Tudor: -7.0%; PI5P4K alpha inh: 0.9; G9a block: 50.1µM*; PLK1 PBD inh: -4.5%; BAZ2B block: inconclusive; HP1b binding inh: 26.2%

Results for Cc1ccc(NC(=O)CCC(=O)NNC(=O)/C=C/C(=O)O)c(C)c1 ?
JMJD2A Tudor: inconclusive; PI5P4K alpha inh: 0.4; G9a block: 10µM*; PLK1 PBD inh: -6.3%; BAZ2B block: -36.2%; HP1b binding inh: 20.8%

How did O=C(CN(c1ccc(Cl)cc1)S(=O)(=O)c1ccc(Cl)c([N+](=O)[O-])c1)NCCc1ccccc1 do in these assays?
JMJD2A Tudor: -20.3%; PI5P4K alpha inh: -8.5; G9a block: 50.1µM*; PLK1 PBD inh: -8.9%; BAZ2B block: -31.7%; HP1b binding inh: 4.9%

What do the screens show for `CCOc1ccc(N=C2NC(=O)S/C2=C\c2ccc(OC)cc2)cc1`?
JMJD2A Tudor: 28.2µM*; G9a block: inconclusive; PLK1 PBD inh: -8.7%; BAZ2B block: inconclusive; HP1b binding inh: 0.2%
